# Source: PubChem BioAssay AID1209 (Sanford-Burnham Center for Chemical Genomics, 2008)
# Out of some 190,000 compounds screened, about 810 (0.43%) were called active. This is one part of a sample in which actives are shown more often than they occur. Rule as the data show it: active = inhibition above about 50%; inactive = the rest.
# Target: Mannose-6-phosphate isomerase (Homo sapiens) (UniProt P34949)
# Assay: MPI enzyme activity inhibition – biochemical, fluorescence intensity, coupled assay, primary screen (AID 1209);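 also: plate controls were DMSO vehicle for no effect and wells lacking substrate for full effect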
# Settings: purified PMI enzyme, at 20 µM, hits give high values
# Chain of Mannose-6-phosphate isomerase (Homo sapiens) (P34949 whole entry, looked up): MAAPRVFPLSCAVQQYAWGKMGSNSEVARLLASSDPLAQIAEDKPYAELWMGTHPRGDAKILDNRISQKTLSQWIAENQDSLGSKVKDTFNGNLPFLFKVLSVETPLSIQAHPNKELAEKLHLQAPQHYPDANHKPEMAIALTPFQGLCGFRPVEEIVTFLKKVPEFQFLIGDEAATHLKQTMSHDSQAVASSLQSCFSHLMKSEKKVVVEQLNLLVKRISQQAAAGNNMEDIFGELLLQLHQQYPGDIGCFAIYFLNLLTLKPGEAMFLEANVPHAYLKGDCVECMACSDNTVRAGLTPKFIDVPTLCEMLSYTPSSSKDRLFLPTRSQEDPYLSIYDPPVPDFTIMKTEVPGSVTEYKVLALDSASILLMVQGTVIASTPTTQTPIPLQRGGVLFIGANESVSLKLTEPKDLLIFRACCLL
row,Compound,inhibition
1,NC(=S)Nc1cccc2cc3ccccc3cc12,-8.8% (inactive)
2,COc1ccc(-c2nc(N)ncc2-c2csc(C)n2)c(O)c1OC,6.8% (inactive)
3,Cc1cc(C)n(-c2nc3ccccc3n3cnnc23)n1,-2.9% (inactive)
4,CC1=C(C(=O)Nc2ccccn2)C(c2ccccc2Cl)NC(=S)N1 (stereo not given),-6.6% (inactive)
5,CCCNS(=O)(=O)c1ccc(OCC(=O)Nc2ccccc2F)cc1,-1.4% (inactive)
6,CCN(CC)S(=O)(=O)c1ccc(NC(=O)C2CCCN(C(=O)c3ccc(Cl)cc3)C2)cc1 (stereo not given),14.2% (inactive)
7,COc1ccc(-n2ccnc2SCC(=O)NC2CCCC2)c(OC)c1,-3.3% (inactive)
8,O=[N+]([O-])c1nn(-c2ccc3c(c2)OCCO3)n(O)c1=NC1CCCCCC1,12.3% (inactive)
9,CC(=O)Nc1nc2c(c3c1c(=O)oc1ccccc13)CCCCC2,-2.8% (inactive)
10,COc1ccccc1NC(=O)N(Cc1cccs1)Cc1cc2cc3c(cc2[nH]c1=O)OCO3,9.9% (inactive)
11,C/C(=N\Nc1nc(N2CCOCC2)nc(N2CCOCC2)n1)c1cccc([N+](=O)[O-])c1,-11.8% (inactive)
12,Cc1nn(C)cc1C(=O)Nc1cc(Oc2ccc(Cl)cc2)cc([N+](=O)[O-])c1,-2.9% (inactive)
13,O=C(CCc1ccc(S(=O)(=O)N2CCOCC2)cc1)N/N=C/c1ccc(F)cc1F,4.8% (inactive)
14,N#Cc1cccc2cnccc12,9% (inactive)
15,CCOc1cc(CNc2ccc(S(N)(=O)=O)cc2)cc(Cl)c1OC,3% (inactive)
16,O=C(CC1SC(=O)N(Cc2cccc3ccccc23)C1=O)Nc1nccs1 (stereo not given),9.8% (inactive)
17,CCOC(=O)c1sc(N/N=C/c2cccc(C)c2)nc1C,7.8% (inactive)
18,O=c1c2sc(-c3ccccc3)cc2nc2n1CCC2,-4.9% (inactive)
19,CC1Cc2ccccc2N1C(=O)CSc1nnc(-c2ccc(S(=O)(=O)N3CCOCC3)cc2)n1C (stereo not given),-0.3% (inactive)
20,COc1ccc(N=Nc2cnc(C)nc2-c2ccccc2)cc1,3.6% (inactive)
21,Cc1ccc(O)c(C(=O)c2cnc3c(c2)CN(C)C(=O)N3)c1,3.7% (inactive)
22,CCCn1cc(CN2CCC(Cc3ccccc3)(C(=O)OCC)CC2)c(C)n1,5.2% (inactive)
23,Cc1cc(C)n2nc(C(=O)OCCOc3ccc(Br)cc3)nc2n1,7.1% (inactive)
24,CCOC(=O)c1sc(NC(=O)CSc2n[nH]c(-c3ccccc3)n2)c(C#N)c1C,51.7% (active)

row,Compound,inhibition
1,Cc1cc2nn(-c3cccc4ccccc34)nc2cc1N,77.5% (active)
2,O=C(O)c1cc(S(=O)(=O)N2CCOCC2)ccc1N1CCOCC1,-1% (inactive)
3,COc1ccc(NC(=S)NN2CCN(C)CC2)cc1OC,22.9% (inactive)
4,Cc1cnccc1CN(C)Cc1cn(C)nc1-c1ccc(Oc2ccccc2)cc1,14.4% (inactive)
5,N#CC(=C1CCCC1)c1nc(-c2cc3ccccc3oc2=O)cs1,1.4% (inactive)
6,O=C(/C(=N/N=C/c1ccc(O)c(O)c1)c1ccccc1)c1ccccc1,30.7% (inactive)
7,CCC(=O)Nc1cccc(-n2nnnc2SCC(=O)N2CCCCC2)c1,-4.2% (inactive)
8,CN=c1scc(C)n1/N=C/c1ccc(O)cc1O,-4% (inactive)
9,CCOC(=O)c1ccccc1Nc1cc(C)nc2nc(C)nn12,5.5% (inactive)
10,CCN1CCN(C(=O)c2oc(=O)c3ccccc3c2-c2ccc(C)cc2)CC1,-1.6% (inactive)
11,Cc1oc2c(c1C(=O)O)C(=O)c1ccccc1C2=O,-55.2% (inactive)
12,C=CCSc1nnc(C)n1-c1ccc(Cl)cc1,21.9% (inactive)
13,Cc1cc2n(n1)SC(Nc1ccc(F)cc1)N2 (stereo not given),64.5% (active)
14,CCOC(=O)NC1(NCc2ccccc2)Oc2ccccc2O1,51.2% (active)
15,CCOc1ccc(N2C(=O)CC(N(CCc3ccc(OC)c(OC)c3)C(=S)Nc3ccccc3)C2=O)cc1 (stereo not given),19.8% (inactive)
16,Oc1ccc2ccccc2c1C=Nc1ccc(N2CCOCC2)cc1,35.2% (inactive)
17,COC(=O)[C@@]1(Cc2ccc(F)cc2)[C@H]2c3cc(C(=O)N4CCCC4)n(CCc4ccc(O)c(O)c4)c3C[C@H]2CN1C(=O)c1ccccc1,50.8% (active)
18,Oc1ccccc1/C=C/c1noc(-c2ccccc2O)n1,-7% (inactive)
19,c1ccc2c(c1)nc(N1CCN(C3CCCCC3)CC1)c1nnnn12,4.7% (inactive)
20,Cc1c(NC(=O)CCC2CCCCC2)c(=O)n(-c2ccccc2)n1C,-13.7% (inactive)
21,Cc1c(Nc2cc(N3CCCCCC3)c3nonc3c2[N+](=O)[O-])c(=O)n(-c2ccccc2)n1C,55% (active)
22,COc1ccccc1Sc1ccccc1/C=N/NC(N)=O,2.1% (inactive)
23,COC(=O)C1=NN(c2ccccc2)C2(S1)SC(C(C)=O)=C(C)N2c1ccccc1 (stereo not given),9.2% (inactive)
24,CCCC(=O)n1nc(-c2cccnc2)nc1NCc1ccccc1,3.3% (inactive)

row,Compound,inhibition
1,Cc1c(N=c2scc(-c3ccccc3)n2C)c(=O)n(-c2ccccc2)n1C,-16.2% (inactive)
2,CCOC(=O)c1sc(=S)n(-c2cccc(OC)c2)c1N,63.2% (active)
3,Oc1ccc(-c2csc(Nc3ncccn3)n2)cc1,-4.9% (inactive)
4,COC(=O)c1sc2nc3c(cc2c1N)CCCC3,14.2% (inactive)
5,CN(CC(=O)NC(=O)NCc1ccccc1)Cc1ccc(Cl)c(Cl)c1,14% (inactive)
6,O=C(NCCN1CCCC1)c1ccc(Cn2c(=S)[nH]c3ccc(Br)cc3c2=O)cc1,-24.9% (inactive)
7,CCOC(=O)c1c(NC(=O)CSc2nnc(Cc3ccccc3)o2)sc(C(C)=O)c1C,9.9% (inactive)
8,CCOC(=O)c1c(C)oc2c1c(CN1CCN(CCO)CC1)c(O)c1ccccc12,57.7% (active)
9,Cc1ccc(Cl)cc1N1CCN(C(=O)CN2C(=O)c3cccc4cccc2c34)CC1,12.6% (inactive)
10,COc1ccc(OC)c(N=c2ssnc2Cl)c1,88.1% (active)
11,N#CC1=C2SCN(Cc3ccccc3)CN2C(=O)CC1c1ccccc1F (stereo not given),25.6% (inactive)
12,OCc1ccccc1N=c1ssnc1Cl,78.3% (active)
13,O=C1CCC/C1=C/Nc1ccc2c(c1)OCO2,26.9% (inactive)
14,O=C1NCCCC2c3c(cc(Br)c(O)c3Br)OC12N1CCCCC1 (stereo not given),24.7% (inactive)
15,O=C(Cc1c[nH]c2ccccc12)NC1(C(=O)NC2CCCCC2)CCCCC1,-4% (inactive)
16,CC(=O)c1ccc2c3c(cccc13)C(=O)N(c1c(C)nn(C)c1C)C2=O,74.2% (active)
17,CC(C)c1ccc(C2=C(O)c3ccccc3C(=O)C2=O)cc1,-3.9% (inactive)
18,Oc1c(Br)cc(C2N=C(c3ccccc3Cl)NO2)cc1Br (stereo not given),0.3% (inactive)
19,COc1ccc(C(=O)/C=C/C(=O)N(Cc2ccccc2OC)C(C(=O)NC2CCCCC2)c2ccncc2)c(O)c1 (stereo not given),13.1% (inactive)
20,CCOc1ncccc1C(=O)OCC(=O)c1cc(OC)ccc1OC,-1.1% (inactive)
21,CCc1c(C)sc(NC(=O)C2CCCCC2C(=O)O)c1C(N)=O (stereo not given),72.1% (active)
22,CN(C)c1ccc(/C=N/Nc2cc(N3CCOCC3)nc(N3CCOCC3)n2)cc1,73.3% (active)
23,C=CCNC(=O)/C(=C/c1ccccc1OCC)NC(=O)c1ccccc1,3.5% (inactive)
24,COc1cccc(N(CC(=O)N2CCN(C)CC2)S(=O)(=O)c2ccccc2)c1,2.4% (inactive)

row,Compound,inhibition
1,COc1ccccc1CNc1ccc(C(=O)O)cc1,1.8% (inactive)
2,O=C(O)/C(=C/c1ccco1)c1ccccc1,-8% (inactive)
3,CCN1CCN(C(c2cccs2)C(C)NC(=O)CC(C)C)CC1 (stereo not given),0.5% (inactive)
4,COc1ccc(/C(N)=N/OC(=O)CSc2ccc(C)cc2)cc1OC,14.6% (inactive)
5,O=C(Nc1ccc2c(c1)OC1(CCCC1)O2)C1CC1,0.2% (inactive)
6,CCCNC(=O)c1ccccc1NC(=O)c1ccccc1SC,0.3% (inactive)
7,O=C(C(=O)N1CCN(c2ccc(F)cc2)CC1)N1CCCCC1,9.4% (inactive)
8,COCCN=c1scc(-c2cccs2)n1/N=C(\C)c1ccco1,-16.8% (inactive)
9,CC(=O)c1c(O)c(C)c(-c2ccccc2)n(-c2ccccc2)c1=O,2.2% (inactive)
10,CCN(CC)CCCOC(=O)C1(c2ccccc2)CCCC1,-3.2% (inactive)
11,CS(=O)(=O)N1CCN(c2ccc(NC(=O)CSc3nnc(-c4ccco4)o3)cc2)CC1,-8.2% (inactive)
12,O=[N+]([O-])c1nn(-c2ccccc2)n(O)c1=NCCc1ccccc1,-5.6% (inactive)
13,Cn1c(SCC(=O)N2CCc3ccccc32)nnc1-c1ccc(S(=O)(=O)N2CCCC2)cc1,18.8% (inactive)
14,COc1ccc(C(=O)CNc2ccccc2C#N)cc1,-2.6% (inactive)
15,Cc1cccc(C)c1-n1cccc1/C=C1\SC(=S)N(c2cccc(C(=O)O)c2)C1=O,1.3% (inactive)
16,COc1ccc(NC(=S)Nn2cnnc2)cc1OC,61.2% (active)
17,S=c1[nH]nc(Cc2ccc(Br)cc2)n1/N=C/c1ccc(Cl)cc1,51.1% (active)
18,Cc1ccc(/C=N/NC(=O)CN2CCN(S(=O)(=O)c3ccc(Br)cc3)CC2)s1,4.9% (inactive)
19,O=C(c1nn2c(C(F)(F)F)cc(-c3cccs3)nc2c1Cl)N1CCCc2ccccc21,-11.4% (inactive)
20,COCCN=c1scc(-c2cccs2)n1/N=C/c1ccc(O)c(O)c1O,68.4% (active)
21,COC(=O)c1c(-c2ccco2)csc1NC(=O)C1CC=CCC1C(=O)O (stereo not given),51.4% (active)
22,Cc1sc2c3ccsc3ccc2[n+]1C,-2.6% (inactive)
23,Nc1[nH]n2c(=O)cc(-c3ccccc3)nc2c1N=Nc1ccc2c(c1)OCO2,28% (inactive)
